Experimental data from PubChem BioAssay (NCI).
This is part of a sample that, as a whole, favours compounds with a hit. Of some 83,000 tested, about 20% had one in any assay.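 Growth was measured after 48 h exposure to one concentration of compound in 96-well plates. Values under 10 count as active.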 Values without a mark were called inactive. The source made the active and inactive calls.

What was measured:
Test in all cases: NCI-60 one-dose screen, 48 h (100 = growth as untreated, 0 = no growth, -100 = all killed)
[1] = tested on: DU-145 prostate; settings: 10 µM unless noted
[2] = tested on: K-562 leukemia; settings: 10 µM unless noted
[3] = tested on: MALME-3M melanoma; settings: 10 µM unless noted
[4] = tested on: MDA-MB-231 breast; settings: 10 µM unless noted
[5] = tested on: RXF 393 renal; settings: 10 µM unless noted
[6] = tested on: SF-268 CNS; settings: 10 µM unless noted
[7] = tested on: SF-295 CNS; settings: 10 µM unless noted
[8] = tested on: SF-539 CNS; settings: 10 µM unless noted
[9] = tested on: UACC-257 melanoma; settings: 10 µM unless noted
[10] = tested on: M14 melanoma; settings: 10 µM unless noted
[11] = tested on: HCT-15 colon; settings: 10 µM unless noted
[12] = tested on: HT29 colon; settings: 10 µM unless noted
[13] = tested on: SNB-19 CNS; settings: 10 µM unless noted
[14] = tested on: U251 CNS; settings: 10 µM unless noted
[15] = tested on: SK-MEL-5 melanoma; settings: 10 µM unless noted
[16] = tested on: UACC-62 melanoma; settings: 10 µM unless noted
[17] = tested on: LOX IMVI melanoma; settings: 10 µM unless noted
[18] = tested on: SK-MEL-28 melanoma; settings: 10 µM unless noted
[19] = tested on: SNB-75 CNS; settings: 10 µM
[20] = tested on: PC-3 prostate; settings: 10 µM unless noted

Row | SMILES | growth [1] | growth [2] | growth [3] | growth [4] | growth [5] | growth [6] | growth [7] | growth [8] | growth [9] | growth [10] | growth [11] | growth [12] | growth [13] | growth [14] | growth [15] | growth [16] | growth [17] | growth [18] | growth [19] | growth [20]
1 | O=C(O)c1nc(-c2ccccc2)oc1N1CCOCC1 | 109% | 94% | 120% | 94.3% | 104% | 98.3% | 107% | 115% | 104% | 106% | 101% | 108% | 92.3% | 90.9% | 105% | 85.2% | 108% | 98.7% |  | 
2 | O=C(CCl)N(C1CCCCC1)C1CCCCC1 | 112% | 104% | 112% | 120% | 107% | 103% | 98.3% | 105% | 105% | 96.2% | 98.4% |  | 109% | 104% | 93.3% | 102% | -3.14% (active) | 104% | 95.7% | 93.7%
3 | O=C([O][Sn]([O]C(=O)c1ccccn1)([c]1ccccc1)[c]1ccccc1)c1ccccn1 | 92.3% | 24% | 86.4% | 87.4% | 41.7% | 83.5% | 127% | 97.4% | 73.9% | 85.8% | 81.7% |  | 105% | 86.3% | 84.3% | 83% | 50.6% | 98.1% | 49.3% | 93.1%
4 | CC(=O)Oc1csc(N(C(C)=O)c2cc(C(=O)O)cc(C(=O)O)c2)n1 | 97.4% | 102% | 87.9% | 89.2% | 95.8% | 92.9% | 96.4% | 89.6% | 92.8% | 84.5% | 92.8% | 104% | 97.2% | 88.5% | 94% | 94.2% | 90.2% | 106% |  | 
5 | C=C[C@@H]1C[C@@H]2Cc3cc(Cl)ccc3N1O2 | 111% | 95.4% | 88% | 99.3% | 104% | 106% | 100% | 105% | 99.2% | 97.9% | 97.7% |  | 113% | 89.7% | 102% | 96.5% | 92.5% | 103% | 93.3% | 94.9%
6 | O=C(N/N=C/C=C\c1ccccc1)C(=O)N/N=C/C=C/c1ccccc1 | 112% | 113% | 117% | 111% | 127% | 105% | 104% | 114% | 106% | 107% | 108% | 110% | 120% | 107% | 110% | 114% | 94% | 115% |  | 
7 | Cn1ncc2c(Sc3ccc(Cl)cc3)ncnc21 | 83% | 78.1% | 69.9% | 98.6% | 117% | 57.8% | 96.8% | 92.2% | 103% | 103% | 97% |  | 81.6% | 81.9% | 90.1% | 87.9% | 78.3% | 102% | 86.7% | 78.1%
8 | COc1ccc(/C=C2\Oc3cc(OCCCN4CCCC4)ccc3C2=O)cc1 | 95.4% | -25% (active) | 108% | 93.8% | 78.9% | 88.9% | 98.7% | 79.7% | 101% | 84.4% | 26.3% | 17% | 92.4% | 82.7% |  | 100% | 13.3% | 103% |  | 
9 | COc1ccc(C(=O)NC(=O)Nc2cc3c(cc2F)/C(=C/c2[nH]c(C)c(CCC(=O)O)c2C)C(=O)N3)c(F)c1 | 45.9% | 45.8% | 49.9% | 61.5% | 33.5% | 32.3% | 21.3% | 15.4% | 20.1% | 44.2% | 28% |  | 20% | 9.72% (active) | 59.6% | 31.3% | 38.5% | 44.4% | 9.65% (active) | 22.6%
